Source: PubChem BioAssay (NCATS)
Results filed as inconclusive are left out. Activity calls are given as the source filed them. Calls come from the whole dose curve; as a rule, active = well fitted inhibition curve with a large enough effect; inconclusive = small, poorly fitted or top-dose-only effect; inactive = flat fitted curve, though single readings scatter.

How the values were obtained:
Experiment in all cases: qHTS profiling for inhibitors of Plasmodium falciparum proliferation (AID 504749); note: nearly all actives have a fitted effect of over 60% in size
Conditions in all cases: P. falciparum in erythrocytes, SYBR Green DNA, 72 h; series mostly up to 28.7 µM
[1] = system: C2A
In short: (§1)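 Infected RBCs, 0.3% parasitemia/2.5% Hct final; cpd 72 h, 37 C, 5% CO2; lysis buffer with saponin/triton/SYBR Green I, o/n RT dark; FI 485/535; norm. to artemisinin (0.29 uM) and DMSO.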

[2] = system: CP211
In short: as §1

[3] = system: CP250
In short: as §1

[4] = system: CP256
In short: as §1

[5] = system: CP286
In short: as §1

[6] = system: CP291
In short: as §1

[7] = system: CP297
In short: as §1

[8] = system: CP315
In short: as §1

[9] = system: CP329
In short: as §1

[10] = system: FAB9
In short: as §1

[11] = system: JCK
In short: as §1

[12] = system: P93_24
In short: as §1

[13] = system: PC15
In short: as §1

[14] = system: SC27B
In short: as §1

Measured: Potency

CO/N=C(\C(=O)N[C@@H]1C(=O)N2C(C(=O)[O-])=C(C[N+]3(C)CCCC3)CS[C@@H]12)c1csc(N)n1
inactive: all assays above
